Results published in PubChem BioAssay AID504336 (NMMLSC, 2011).
Where “and” joins values, the source holds several entries; their conditions need not be identical. Identical values can stand only once. Unmarked numbers belong to inactive results. Calls of active or inactive are those of the source.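 The calls were made as follows: active = compounds whose GFP signal falls below 65% of the DMSO control level; inconclusive = fewer than 70 yeast cells counted in the well; inactive = the rest.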

test: TOR branch reporter RPL19A-GFP response – cell-based, S. cerevisiae, third cherry pick, flow cytometry, confirmation (AID 504336);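 also: median GFP fluorescence of all gated yeast cells by flow cytometry; ratio of well median fluorescence to plate mean of DMSO wells with DMSO = 100%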; conditions: S. cerevisiae RPL19A-GFP strain, 3 h, at 10 µM, stronger effect = lower value

Point of comparison: `CC(=O)Nn1cnc2c(c1=O)C1(CCCC1)Cc1ccccc1-2`, GFP response relative to DMSO 99.3%. Against it:
- COc1ccccc1OCc1cc(C(=O)N2CCN(C)C(c3ccccc3)C2)no1 (centres undefined) — higher, 101%
- OCCNc1ncnc2ccc(Br)cc12 — higher, 99.8%
- COc1ccccc1-c1cc(C(F)(F)F)nc(S(C)(=O)=O)n1 — lower, 96.2%
- Nn1cnc2c(c1=O)C1(CCCCC1)Cc1ccccc1-2 — higher, 101%
- Cc1nc2c(O)cccc2cc1CO — higher, 102%
- CN(C)CCCNc1cc(O)c2ncccc2c1 — higher, 103%
- Nc1c(C(=O)O)ccc2c1C(=O)c1ccccc1C2=O — higher, 101%
- COc1ccc(N/C=C/C(=O)c2ccc(Cl)cc2)cc1 — higher, 102%
- Cc1cccc(Nc2cc(=O)[nH]c(=O)[nH]2)c1 — higher, 100%
- COc1cc(=O)n(C)c2c(O)cccc12 — higher, 101%
- COc1ccccc1Nc1nc(NCCCN(C)C)nc(N)c1[N+](=O)[O-] — lower, 99.1%
- Nc1nc(NCCOCCO)nc(Nc2cccc(F)c2)c1[N+](=O)[O-] — higher, 102%
- Oc1c(Br)cc(Br)c2cccnc12 — lower, 88.3%
- CC(C)Nc1ncnc2ccc(Br)cc12 — lower, 97.8%
- N#Cc1c(N)nc(N)nc1Nc1ccc(Br)cc1 — higher, 99.6%
- Cc1ccc2c(C)ccc(O)c2n1 — higher, 103%
- COc1ccccc1Nc1nc(NCCC(C)C)nc(N)c1[N+](=O)[O-] — lower, 97.8%
- Nc1c(O)ccc2c1C(=O)c1ccccc1C2=O — higher, 102%
- COc1ccc(NC(=O)ON=C2c3ccccc3-c3ccccc32)cc1 — higher, 107%
- CC(=O)Nc1ccc(-c2nc3ccccc3o2)cc1 — higher, 99.6%
- O=C(O)CCCCCNc1ncnc2ccc(Br)cc12 — higher, 99.8%
- CCCC(=O)Nn1cnc2c(c1=O)C1(CCCCC1)Cc1ccccc1-2 — higher, 103%
- CCN(CC)c1ncnc2ccc(Br)cc12 — lower, 98%
- CCCOCc1ccc(O)c2ncccc12 — higher, 101%
- Cc1cccc(C)c1Nc1ncnc(N)c1[N+](=O)[O-] — lower, 98.5%
- Cc1cc(C)c2ccc(C(=O)O)nc2c1O — lower, 98.5%
- O=C(Nc1ccccc1)ON=C1c2ccccc2-c2ccccc21 — lower, 92.3%
- COCCCNc1nc(N)c([N+](=O)[O-])c(Nc2cc(OC)ccc2OC)n1 — higher, 101%
- Cc1ccc2nc(-c3ccc(NC(=O)c4cccnc4)cc3)oc2c1 — lower, 97.2%
- CN1CCN(C(=O)c2cc(COc3ccc(F)cc3Cl)on2)CC1c1ccccc1 (centres undefined) — higher, 100%
- CC(=O)Nc1ccc(-c2nc3cc(Cl)ccc3o2)cc1 — the same, 99.3%
- OCCN1CCN(c2ncnc3ccc(Br)cc23)CC1 — higher, 102%
- O=C(O)c1ccccc1-c1ccccc1C(=O)Nc1ccc(-c2nc3cc(Cl)ccc3o2)cc1 — lower, 98.5%
- COc1cccc2c(Cl)c(CCCl)c(C)nc12 — the same, 99.3%
- CCN(CC)C(=O)Oc1cc(=O)n(C)c2ccccc12 — higher, 99.8%
- CC(=O)CC(=O)Nc1ccc(C(N)=O)cc1 — higher, 100%

With `Cc1ccc(NN2C(=O)C=C(c3ccccc3)C2=O)cc1` the GFP response relative to DMSO was 61.2% (active).
With `COCC(C)NC(=O)CCS(=O)(=O)c1nc(-c2ccc(OC)cc2)cc(C(F)(F)F)n1` (centres undefined) the GFP response relative to DMSO was 98.3% and 102%.
